GAA glycogen mod: GAA glycogen-cleavage inhibition or activation. P10253. Potency, µM (highest dose often 76.4 µM), without a hit: at the top dose activity change, negative = inhibition, usual class: inhibitors. recombinant GAA, glycogen substrate, Amplex Red glucose oxidase fluorescence. 300,000 compounds, 0.38% hits. AID 2100;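 further: potency means the concentration at half of the fitted maximal effect; 0% = full enzyme reaction and -100% = no-enzyme basal signal; the screen sought inhibitors and activators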
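Recombinant human alpha-glucosidase (4 nM final) hydrolysed bovine liver glycogen (30 ug) for 40 min at 37 C in pH 5.0 citrate/phosphate with 0.01% Tween-20. Released glucose detected by glucose oxidase/Amplex Red, Ex 573/Em 610 nm. Compounds up to 77 uM; AC50 from Hill fits.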
GALK inhibitor: galactokinase (human) inhibition; AID 1868; Potency, µM (titrated, usually from 57.5 µM), for inactives: at the top dose activity change, negative = inhibition, actives largely listed as inhibitors; Purified GALK, Kinase-Glo residual ATP luminescence; P51570; 270,000 compounds, 0.007% hits; further: potency means the concentration at half of the fitted maximal effect; on the % scale 0 is the no-effect control and ±100 the full control effect
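Luminescence from leftover ATP (Ultra-Glo luciferase/luciferin) served as read-out after a 1 h room-temperature reaction of 5 nM GALK with 35 uM ATP and 100 uM galactose.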
GAA inhib: inhibitors of human lysosomal alpha-glucosidase; P10253; purified human GAA, 4-MU-alpha-glucoside fluorescence; Potency, µM (highest dose often 76.9 µM), for the others: at the top dose activity change, negative = inhibition, usual class: inhibitors; 200,000 compounds, 0.005% hits;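 further: potency means the concentration at half of the fitted maximal effect; plate controls were uninhibited enzyme wells for no effect and no-enzyme background for full effect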
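Fluorogenic assay: 4 nM human alpha-glucosidase with 400 uM 4-methylumbelliferyl-alpha-D-pyranoside in 50 mM citrate/phosphate, 0.005% Tween-20, pH 5.0, 20 min at room temperature. Compounds tested up to 77 uM; AC50 from Hill fits.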
PKM2 activator: PKM2 (human) enzyme activation; P14618; purified PKM2, Kinase-Glo ATP luminescence, activation; response scale: 0% is enzyme alone, no compound; Potency, µM (doses to about 57.5 µM), without a hit: at the top dose activation, hits mostly activators; 260,000 compounds, 0.34% hits; further: potency means the concentration at half of the fitted maximal effect; on the % scale 0 is the no-effect control and ±100 the full control effect; nearly all actives have a fitted effect of over 55% in size
Target sequence (P14618 whole entry, looked up): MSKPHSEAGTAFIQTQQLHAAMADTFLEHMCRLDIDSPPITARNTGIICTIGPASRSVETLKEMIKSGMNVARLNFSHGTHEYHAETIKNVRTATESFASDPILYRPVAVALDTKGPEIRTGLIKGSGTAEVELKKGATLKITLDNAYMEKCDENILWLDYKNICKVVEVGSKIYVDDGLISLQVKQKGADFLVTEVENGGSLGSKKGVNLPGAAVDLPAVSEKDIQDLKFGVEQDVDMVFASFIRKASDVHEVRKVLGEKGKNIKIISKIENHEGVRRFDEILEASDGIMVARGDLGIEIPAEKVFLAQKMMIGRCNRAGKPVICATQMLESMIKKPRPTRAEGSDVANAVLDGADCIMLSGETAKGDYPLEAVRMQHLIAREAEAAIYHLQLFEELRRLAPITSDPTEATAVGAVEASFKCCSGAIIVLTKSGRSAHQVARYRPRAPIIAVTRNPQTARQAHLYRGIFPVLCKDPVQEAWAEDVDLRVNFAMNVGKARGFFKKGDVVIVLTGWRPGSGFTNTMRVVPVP
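Purified hPK-M2 (>95%) run at intermediate activity with 0.1 mM ADP and 0.5 mM PEP in 50 mM imidazole pH 7.2, KCl, MgCl2; 1 h room temperature. ATP formed read by Kinase-Glo luminescence; normalized to uninhibited and no-enzyme controls.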
aGlu spleen mod: inhibitors or activators of human alpha-glucosidase in spleen homogenate | P10253 | Potency, µM (titrated, usually from 79.9 µM), for the others: at the top dose activity change, negative = inhibition, hits mostly inhibitors | 240,000 compounds, 0.006% hits | human spleen homogenate, 4-MU-alpha-glucoside fluorescence;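 further: potency means the concentration at half of the fitted maximal effect; 0% = enzyme with vehicle and -100% = no enzyme basal signal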
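Human spleen homogenate (1 ug) with 4-methylumbelliferyl-alpha-D-glucopyranoside (1 mM final) in 50 mM citrate/phosphate pH 5.0, 0.01% Tween-20; 40 min at 37 C. Stopped at pH 10; 4-MU fluorescence Ex 365/Em 440 nm; AC50 by Hill fit.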
HeLa viability: HeLa cytotoxicity, CellTiter-Glo readout; shares compounds with PKM2 activator; HeLa viability, CellTiter-Glo ATP luminescence, 24 h; activity change, negative = cytotoxicity, % at 57.5 µM; 230 tested, under 10 active; AID 1898; further: % of control where 0% means no effect
The depositor's hits bear a star; u = inconclusive; x = not tested or not shown; [ ] = dose if it differs, or a comment. Only some compounds are listed: those with a hit (about 0.63% of all), similar ones and a draw of the others. The call rests on the fitted dose curve; in most records, active means well fitted curve in the direction sought with a large enough effect; inconclusive means small, poorly fitted or top-dose-only effect, or another doubt; inactive means no such curve, though single readings can be large; an effect the other way counts as inactive or inconclusive.

SMILES	GAA glycogen mod	GALK inhibitor	GAA inhib	PKM2 activator	aGlu spleen mod	HeLa viability
c1ccc(-c2nn3c(Cn4cnc5ccccc54)nnc3s2)cc1	-4%	0%	4%	3.2µM*	-4%	2
N#Cc1ccc(S(=O)(=O)N2CCN(S(=O)(=O)c3ccc4c(c3)OCCO4)CC2)cc1	x	x	x	x	x	-12
Cn1c(SCC(=O)N/N=C/C=C\c2ccco2)nc2ccccc21	6%	0%	-17%	7.1µM*	2%	-3
CC(=O)Nc1cc2c(s1)c1cnn(Cc3ccccc3F)c(=O)c1n2C	x	x	x	x	x	2
Cc1cccc(C)c1NC(=O)CCCn1c(=O)c2cccn2c2ccccc21	11%[76.3 µM]	x	x	x	x	x
Cn1c2cc(C=O)sc2c2cnn(Cc3ccccc3F)c(=O)c21	x	x	x	x	x	-11
CCOC(=O)c1c(C)n(-c2ccccc2)c2ccc(OC(=O)c3cccc(Cl)c3)cc12	14%[76.3 µM]	x	x	x	x	x
COc1ccc(CCC(=O)N2CCN(S(=O)(=O)c3ccc4ccccc4c3)CC2)cc1	-12%	-1%	u	0.79µM*	-22%	-9
O=S(=O)(c1ccc(F)cc1)N1CCN(S(=O)(=O)c2ccc3c(c2)OCCO3)CC1	x	x	x	x	x	10
COc1cc2c(s1)c1cnn(Cc3ccccc3F)c(=O)c1n2C	x	x	x	x	x	-12
COc1ccc(NCc2ccc([N+](=O)[O-])s2)cc1	u	-2%	0%	-2%	1%	x
O=[N+]([O-])c1cc(-c2nnc(Nc3ccccc3)c3ccccc23)ccc1N1CCOCC1	12%	1%	3%	25%	2%	x
Cn1c(=O)c2c(-c3ccccc3)n3c(c2n(C)c1=O)C(c1ccc([N+](=O)[O-])cc1)Nc1ccccc1-3 (centres undefined)	15%[76.3 µM]	x	x	x	x	x
O=C(Cn1nnc(-c2ccccc2)n1)N1CCN(S(=O)(=O)c2ccc(Cl)cc2)CC1	-3%	0%	-22%	2.5µM*	10%	3
COc1ccc(-c2noc(CCC(=O)Nc3cccnc3)n2)cc1	x	-2%	x	x	x	x
Cn1ccc2cc(S(=O)(=O)N3CCN(S(=O)(=O)c4c(F)cccc4F)CC3)ccc21	x	x	x	x	x	-4
COc1ccc(CCNc2ccc(S(=O)(=O)N3CCCC3)cc2[N+](=O)[O-])cc1	0%	-1%	3%	3.2µM*	-4%	-4
COc1ccc(COC(=O)N/C=C/c2ccco2)cc1	-8%	3%	u	27%	-5%	x
O=S(=O)(c1ccc(Cl)cc1)N1CCN(S(=O)(=O)c2ccc3c(c2)OCCO3)CC1	x	x	x	x	x	u
Cc1ccc(-n2nc(CO)c(C(=O)NC(C)CCCc3ccccc3)n2)cc1 (centres undefined)	1%[76.3 µM]	x	x	x	x	x
CCN1C(=O)c2cccc3c(S(=O)(=O)Nc4ccccc4)ccc1c23	-4%	4%	-10%	4µM*	-5%	u
COc1ccc(-c2c(C)nn3c(N4CCN(c5ccccc5)CC4)cc(C)nc23)cc1OC	7%[76.3 µM]	x	x	x	x	x
N#Cc1ccc(CSc2ncnc3c2cnn3Cc2ccccc2)cc1	3%	1%	-8%	20µM*	-1%	-2
Cn1c2cc(CO)sc2c2cnn(Cc3ccccc3F)c(=O)c21	x	x	x	x	x	3
Cc1ccc(S(=O)(=O)N2CCCN(S(=O)(=O)c3ccc4ccccc4c3)CC2)cc1	-4%	-2%	-3%	0.71µM*	-7%	-18
SMILES	GAA glycogen mod	GALK inhibitor	GAA inhib	PKM2 activator	aGlu spleen mod	HeLa viability
CSc1cc2c(s1)c1cnn(Cc3ccccc3F)c(=O)c1n2C	x	x	x	x	x	6
Fc1ccc(NC(=S)NCc2ccccc2)cc1	-11%[76.3 µM]	-1%	x	0%	x	x
O=C(Nn1cnnc1)C(Sc1ccccc1)c1ccccc1 (centres undefined)	4%	0%	0%	19%	-8%	x
Cc1cc(C)cc(Nc2cc(C(=O)NC3CCC(C)CC3)c3ccccc3n2)c1 (centres undefined)	9%[76.3 µM]	x	x	x	x	x
Cc1cc(C)cc(-n2ccn(CC(=O)c3ccc(F)cc3)c(=O)c2=O)c1	-1%[76.3 µM]	x	x	x	x	x
CCc1cc2c(s1)c1cnn(Cc3ccccc3F)c(=O)c1n2C	x	x	x	x	x	u
O=C1OC(c2ccccc2)=C/C1=C\N1CCOCC1	5%	-1%	-13%	13%	-6%	x
O=C(CSc1nc2cc(Cl)c(Cl)cc2[nH]1)c1ccc2c(c1)OCO2	-5%	-3%	x	13%	4%	x
CC1CCN(C(=O)c2ccc(NS(=O)(=O)c3cccc4cccnc34)cc2)CC1	-5%	-2%	x	2.8µM*	1%	-10
CCOc1cc(-c2noc(CCC(=O)Nc3cccnc3)n2)ccc1OC	-8%	0%	2%	1.4µM*	1%	-4
Cc1c(N=Cc2cc3c(cc2Cl)OCO3)c(=O)n(-c2ccccc2)n1C	u	-2%	-8%	15%	3%	x
CC(=O)N1N=C(c2ccncc2)CC1c1ccccc1O (centres undefined)	9%	1%	-10%	4.5µM*	-4%	-4
O=C(Cn1c(=O)oc2cc(S(=O)(=O)NC3CCCC3)ccc21)Nc1ccc(F)c(F)c1	12%[76.3 µM]	x	x	x	x	x
Cc1nc2ccccn2c1C(=O)NNC(=S)Nc1ccccc1	u	5%	x	-12%	3%	x
COc1ccc(CNC(=O)N2CCN(S(=O)(=O)c3ccccc3F)CC2)cc1	0%	0%	x	x	x	x
Cc1nc2ccc(S(=O)(=O)N3CCN(S(=O)(=O)c4c(F)cccc4F)CC3)cc2s1	x	x	x	x	x	-1
CCCc1cc(F)c(S(=O)(=O)N2CCN(S(=O)(=O)c3ccc4c(c3)OCCO4)CC2)cc1F	x	x	x	x	x	-1
Cc1ccc(-n2nc(C(=O)Nc3cccc(C#N)c3)c3c4ccccc4n(C)c3c2=O)cc1	-4%[76.3 µM]	x	x	x	x	x
NC(=O)COC(=O)c1ccc(S(=O)(=O)N2CCCCCC2)cc1	12%	0%	-12%	-2%	-10%	x
COc1ccc(CNC(=O)C2CCN(S(=O)(=O)c3ccc(C)cc3)CC2)cc1	13%[76.3 µM]	x	x	x	x	x
O=S(=O)(c1ccc2ccccc2c1)N1CCN(S(=O)(=O)c2c(F)cccc2F)CC1	x	x	x	x	x	u
COC(=O)c1c(NC(=O)CCc2ccc(C)o2)sc(C)c1C	-4%	-1%	1%	7.9µM*	-3%	-1
CCc1ccccc1NC(=O)c1sc(-n2nc(C)c(Cc3ccc4c(c3)OCO4)c2C)nc1C	4%[76.3 µM]	x	x	x	x	x
Cc1cc(C(=O)OCC(=O)N2CCOCC2)c2ccccc2n1	10%	2%	-3%	3.5µM*	5%	0
Cc1ccc(C)c2[nH]c(=O)c(CN(Cc3ccco3)C(=O)Nc3ccccc3)cc12	-10%	3%	u	7.9µM*	-5%	u
NNc1nc2ccccc2nc1C(F)(F)F	5%	-1%	8%	-1%	-11%	x

High-throughput results (PubChem BioAssay)
